Screens (PubChem BioAssay)
ELG1 genotoxic: induces genotoxicity in HEK293T cells with luciferase-tagged ELG1 | HEK293T ELG1-luciferase reporter, luminescence, 16 h | Potency, µM (titrated, usually from 46 µM), actives largely listed as activators | 1.3% of 330,000 active; further: nearly all actives have a fitted effect of over 60% in size
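Quantitative HTS format in 1536-well plates. HEK293T ELG1-luciferase reporter cells receive test compound and are incubated 16 hr at 37 °C, 5% CO2; ONE-Glo added, 30 min room temperature, then luminescence read.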
FLuc counter: inhibits or activates purified firefly luciferase, miR-21 counter-screen; P08659; purified FLuc, Km substrates, luminescence inhibition; Potency, µM (series often up to 57.5 µM), actives largely listed as inhibitors; 6.9% of 360,000 active; AID 588342; further: nearly all actives have a fitted effect of over 55% in size
Target sequence (P08659 whole entry, looked up): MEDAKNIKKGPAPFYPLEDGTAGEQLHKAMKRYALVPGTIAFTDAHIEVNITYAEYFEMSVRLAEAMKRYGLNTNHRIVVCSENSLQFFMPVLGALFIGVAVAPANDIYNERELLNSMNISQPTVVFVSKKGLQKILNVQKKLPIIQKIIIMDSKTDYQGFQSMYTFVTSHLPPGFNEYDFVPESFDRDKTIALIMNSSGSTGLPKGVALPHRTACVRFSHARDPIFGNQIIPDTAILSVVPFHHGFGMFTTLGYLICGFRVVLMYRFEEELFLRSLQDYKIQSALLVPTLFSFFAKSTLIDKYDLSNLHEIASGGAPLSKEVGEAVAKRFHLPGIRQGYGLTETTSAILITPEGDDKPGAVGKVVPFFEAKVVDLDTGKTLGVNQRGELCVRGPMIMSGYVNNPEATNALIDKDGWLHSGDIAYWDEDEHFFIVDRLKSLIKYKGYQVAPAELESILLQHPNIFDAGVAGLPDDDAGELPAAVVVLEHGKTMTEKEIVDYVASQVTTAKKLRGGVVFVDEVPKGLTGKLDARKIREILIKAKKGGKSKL
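Purified P. pyralis luciferase (10nM final) with 10uM D-luciferin and 10uM ATP (Km levels) in 50mM Tris acetate pH 7.5, 10mM Mg acetate, 0.01% Tween-20, 0.05% BSA; qHTS 6-point titration, ~60 µM downward; luminescence read.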
SMN2 splice enh: SMN2 splice variant enhancement | HEK293 SMN2-luciferase splicing reporter, luminescence, 30-36 h | 2.8% of 210,000 active | Potency, µM (series often up to 46.1 µM), hits mostly activators; further: nearly all actives have a fitted effect of over 55% in size
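HEK293 cells carry an SMN2 minigene-luciferase reporter in which exon 7 inclusion puts luciferase in frame. Cells were seeded at 2000 cells/well, attached for 10-12 hours, then exposed to compounds for 30-36 hours at 37C before ONE-Glo luminescence.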
Rab9 prom act: Rab9 promoter activation; Huh7 Rab9 promoter-luciferase reporter, luminescence, 24 h; Potency, µM (top dose mostly 9.22 µM), actives largely listed as activators; 2.8% of 320,000 active; AID 485297; further: nearly all actives have a fitted effect of over 60% in size
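Measured in stably transfected Huh7 cells bearing a Rab9 promoter–luciferase construct: 24 h compound treatment at 37 °C, followed by luminescence detection.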
NPC1 prom act: NPC1 promoter activation; Huh7 NPC1 promoter luciferase reporter, 24 h; Potency, µM (highest dose often 9.22 µM), most hits filed as activators; 2.4% of 320,000 active; AID 485313; further: nearly all actives have a fitted effect of over 60% in size
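Readout is luciferase luminescence, reflecting NPC1 promoter activation in stably transfected Huh7 cells after 24 h compound exposure at 37 °C in reduced-serum medium with 10% FBS.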
Luc counter: blocks Kinase-Glo luciferase, a counter-screen artifact; AID 1379; Q27757; 0.28% of 200,000 active; Potency, µM (titrated, usually from 38.3 µM), most hits filed as inhibitors; Kinase-Glo luciferase, ATP luminescence, 8 min; further: nearly all actives have a fitted effect of over 60% in size
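Compounds were added to a substrate mix at pH 7.2 (50 mM imidazole, 10 uM ATP, within the enzyme's linear range), followed by Kinase-Glo detection reagent; luminescence was measured after 8 minutes at ambient temperature.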
Hits are given with their value; - = inactive; ? = inconclusive; . = no result given; [ ] = dose if it differs, or a comment. Most compounds without a hit are left out; they make up all but 7.4% or so of the library. The call rests on the fitted dose curve; in most records, active means well fitted curve in the direction sought with a large enough effect; inconclusive means small, poorly fitted or top-dose-only effect, or another doubt; inactive means no such curve, though single readings can be large; an effect the other way counts as inactive or inconclusive.

SMILES	ELG1 genotoxic	FLuc counter	SMN2 splice enh	Rab9 prom act	NPC1 prom act	Luc counter
O=C(Cc1ccc(Cl)cc1)Nc1ccccn1	-	-	.	-	-	.
O=C(NNC(=O)c1cc2ccccc2o1)c1ccncc1	-	.	.	.	.	.
COc1cccc(Cn2c(=O)n(-c3cc(C)cc(C)c3)c(=O)c3oc4ccccc4c32)c1	.	-	.	.	.	.
Cc1nc2ccc(NC(=O)N(C)c3ccccc3)cc2s1	?	13µM	22µM	?	?	-
O=C(/C=C/C=C/c1ccccc1)c1ccco1	-	3µM	.	-	?	.
CN1CCN(c2ccc(NC(=O)COc3ccccc3)cc2Cl)CC1	?	21µM	.	4µM	4.5µM	.
CC(=O)c1ccc(NC(=O)Nc2cccc(Cl)c2)cc1	?	16.9µM	11.2µM	1.26µM	1.41µM	-
COC(=O)CN1C(=O)S/C(=C/c2ccc(N3CCCCC3)o2)C1=O	-	19µM	-	?	-	-
COc1c(C2=CC(=O)N(C)C2=O)c2c(n1C)C(=O)c1ccccc1C2=O	.	.	-	.	.	-
CNc1ccc(Br)cc(C(=O)/C=C/c2ccc(OC)cc2OC)c1=O	-	12µM	-	-	-	-
Cc1nn(-c2ccc(N3CCCCC3)nn2)c(C)c1CCC(=O)Nc1ccc(F)cc1F	.	15µM	.	.	.	.
CSc1ccc(-c2nc3cccc(C)n3c2Nc2ccc(Cl)cc2)cc1	.	-	-	.	.	.
COc1cccc(C(=O)NNC(=O)c2ccccc2)c1	12µM	?	.	3.5µM	2.5µM	.
O=C(Nc1cccc([N+](=O)[O-])c1)ONC1=NCCCCC1	-	15µM	.	-	-	.
CC1CCCN(Cc2c(O)ccc3c(=O)c(-c4nc5ccccc5s4)c(N)oc23)C1 (stereo not given)	-	6.75µM	-	-	-	-
COC(=O)Nc1nc2ccc(SC(C)C)cc2[nH]1	5.8µM	?	?	-	-	-
COc1cccc(C(=O)N=c2sc3cc(S(C)(=O)=O)ccc3n2C)c1	?	-	-	3.5µM	?	-
COc1ccc(OC)c(Nc2nn3c(=O)c4ccccc4nc3s2)c1	.	-	.	.	.	.
CCCN(CCC)c1ccc(/C=C/c2ccc3cc(OCC)ccc3n2)cc1	-	6.7µM	.	2.2µM	?	.
Cc1ccc(S(=O)(=O)c2nc(S(=O)(=O)c3ccc(C)cc3)c(NCCCOC(C)C)s2)cc1	.	-	-	.	.	.
CCc1nnc(NC(=O)c2cccc(OC)c2)s1	?	8.5µM	16µM	3.2µM	3.2µM	-
COc1ccc(-c2[nH]n(-c3ccc([N+](=O)[O-])cc3)c(=O)c2C=NCc2ccc(F)cc2)cc1	-	-	-	-	-	-
CCNC(=O)c1ccccc1-c1nc(-c2ccccc2OC)no1	-	?	.	-	-	.
O=C(/C=C/c1c(F)cccc1Cl)Nc1cccnc1	2.3µM	3.8µM	.	4µM	1.6µM	.
COc1cccc(NC(=O)CN2C(=O)c3cccc4cccc2c34)c1	.	-	-	.	.	.
SMILES	ELG1 genotoxic	FLuc counter	SMN2 splice enh	Rab9 prom act	NPC1 prom act	Luc counter
CC1CCc2nc(NC(=O)Nc3ccc4c(c3)OCO4)sc2C1 (stereo not given)	?	1.35µM	.	2.51µM	3.16µM	.
COc1ccc(-c2noc(CSc3nnc(-c4ccncc4)n3-c3ccc(C)c(C)c3)n2)cc1	.	-	-	.	.	.
Cc1ccc2c(c1)N(C(=O)CCC(=O)NCc1ccccc1Cl)CC(C)O2 (stereo not given)	.	-	.	.	.	.
O=C(Cn1c(=O)n(-c2ccc(Cl)cc2)c(=O)c2sc3ccccc3c21)NC1CCCC1	.	-	-	.	.	.
Clc1ccc2nc(-c3ccc(Br)s3)cn2c1	0.41µM	0.34µM	0.71µM	?	-	-
O=C(Nc1ccc(Cl)cc1)ON=C1CCCC1	?	16.9µM	-[1.84 µM]	3.55µM	-	-
O=C(NN=C1CCCCCC1)c1c[nH]c2ccccc12	-	12µM	-	-	-	-
COc1ccc2c(CNCc3ccco3)c(C(=O)O)n(Cc3ccc(F)cc3Cl)c2c1	.	-	.	.	.	.
C/C(=C\C(=O)O)C(=O)Nc1nccs1	-	-	-	-	-	-
CC1(C)O[C@@H]2C[C@H]3[C@H]4C[C@H](F)C5=CC(=O)C=C[C@@]5(C)[C@@H]4[C@H](O)C[C@]3(C)[C@]2(C(=O)CO)O1	.	.	-	.	.	-
CCOC(=O)c1ccccc1NC(=O)Cn1c(=O)n(-c2ccc(CC)cc2)c(=O)c2c(C)c(C(=O)N(C)C)sc21	.	-	.	.	.	.
CCn1cc(C(=O)NCc2ccccc2Cl)c(=O)c2cc(S(=O)(=O)N3CCc4ccccc4C3)ccc21	.	-	-	.	.	.
Cc1cc(C)nc(NC(=O)CSc2nc3ccccc3s2)n1	5.8µM	12µM	-	3.2µM	?	-
Cc1nc(C)c(-c2csc(Nc3ccc(O)cc3C)n2)s1	-	-	.	-	-	.
O=C1C2C3C=CC(CO)(O3)C2C(=O)N1c1ccc(-c2ccccc2)cc1 (stereo not given)	?	19µM	-	-	-	-
CCc1cccc(C)c1NC(=O)CN1C(=O)C2(SCC(=O)N2c2cc(C)cc(C)c2)c2ccccc21 (stereo not given)	.	-	.	.	.	.
COc1cc(OC)cc(C(=O)Nn2c(C)nc3ccccc3c2=O)c1	-	-	-	-	-	-
CC(C)(C)NC(=O)c1ccccc1-c1nc2ccccc2s1	-	-	.	-	-	.
COc1ccc(-c2nn3c(-c4ccccc4C)nnc3c3ccccc23)cc1	.	-	-	.	.	.
Cc1ccc2nc(-c3ccc(NC(=O)CCS(=O)(=O)c4ccccc4)cc3)sc2c1	?	11µM	.	0.32µM	0.56µM	-
CCOC(=O)c1cnc2c(C)c(C)ccc2c1Nc1ccc(S(=O)(=O)Nc2ncccn2)cc1	-	19µM	?	-	-	-
CCOc1ccc(-c2nc3c(C#N)c[nH]n3c2NC2CCCC2)cc1	.	-	.	.	.	.
Cc1ccc2c(Cl)c(C(=O)NC3CC3)sc2c1	?	4.8µM	.	4µM	2µM	.
CC(C)=CC(=O)Nc1ccc(OCc2ccccc2)cc1	?	13µM	-	?	?	?
Cc1cn2c(=O)cc(COC(=O)c3ccc(NC(=O)COc4ccccc4F)cc3)nc2s1	.	-	.	.	.	.
SMILES	ELG1 genotoxic	FLuc counter	SMN2 splice enh	Rab9 prom act	NPC1 prom act	Luc counter
CCOC(=O)c1ccc2c(c1)N(Cc1ccc(F)cc1Cl)C(=O)c1ccccc1S2(=O)=O	.	-	.	.	.	.
Cc1ccc(C)c(CN2C(=O)c3ccccc3S(=O)c3ccc(C(=O)NCc4ccco4)cc32)c1 (stereo not given)	.	-	-	.	.	.
O=C(NCc1ccco1)c1ccccc1	-	-	.	-	-	.
O=C(c1ccc(Cl)cc1)c1cnc2ccccn12	11.6µM	9.53µM	-	2.51µM	3.16µM	-
FC(F)(F)c1nc2ccccc2nc1N/N=C\c1ccccc1	-	15µM	-	-	-	-
Cc1oc(-c2ccccc2F)nc1CSc1nnc(C)n2c1cc1occc12	.	-	.	.	.	.
